From PubChem BioAssay AID1619 (SRMLSC, 2009)
Screen size: about 220,000 compounds; about 830 (0.38%) were called active. These entries were drawn from the full list. Entries with a potency or affinity are not part of this list. Unmarked numbers belong to inactive results.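 The calls were made as follows: active = compound inhibiting the enzyme by more than half at any dose during confirmatory dose-response retesting; inconclusive = strong single-dose inhibitors picked by rank but not retested; inactive = the rest.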

molecular target: Leucine aminopeptidase (Plasmodium falciparum (isolate 3D7)) (UniProt Q8IL11); experiment: P. falciparum M17LAP inhibitors, primary screen, biochemical, fluorogenic H-Leu-NHMec substrate, 1536-well (AID 1619); details: recombinant M17LAP, H-Leu-NHMec fluorogenic kinetic assay; at 30 µM; hits give high values;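 also: plate controls were full reaction with DMSO carrier for no effect and no enzyme background for full effect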
Sequence (Q8IL11 whole entry, looked up): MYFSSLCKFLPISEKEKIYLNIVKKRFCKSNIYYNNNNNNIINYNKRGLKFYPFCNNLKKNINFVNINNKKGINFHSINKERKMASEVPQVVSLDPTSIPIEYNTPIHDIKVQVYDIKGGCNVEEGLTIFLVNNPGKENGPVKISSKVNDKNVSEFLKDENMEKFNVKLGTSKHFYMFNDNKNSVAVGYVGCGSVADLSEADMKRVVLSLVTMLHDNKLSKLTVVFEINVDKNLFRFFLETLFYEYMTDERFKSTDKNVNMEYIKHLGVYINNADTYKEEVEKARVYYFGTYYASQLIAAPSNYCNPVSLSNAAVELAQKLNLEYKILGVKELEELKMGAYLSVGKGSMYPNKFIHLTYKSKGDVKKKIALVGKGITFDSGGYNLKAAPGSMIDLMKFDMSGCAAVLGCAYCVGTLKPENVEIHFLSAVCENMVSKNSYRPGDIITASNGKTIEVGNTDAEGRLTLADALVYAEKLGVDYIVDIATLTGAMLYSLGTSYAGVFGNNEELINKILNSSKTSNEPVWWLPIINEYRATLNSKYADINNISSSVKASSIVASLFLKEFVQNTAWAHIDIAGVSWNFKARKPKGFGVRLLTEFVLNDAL

| SMILES | inhibition [%] |
| --- | --- |
| CCSc1cnn(-c2ccccc2)c(=O)c1SCC | 9.04 |
| Cc1ccc(C(=O)O)cc1NC(=O)C1CCCN1S(=O)(=O)c1cccc2nsnc12 (stereo not given) | -2.3 |
| CC(=O)Nc1ccccc1OCC(=O)NC(C)c1ccc(F)cc1 (stereo not given) | 7.52 |
| CCOC(=O)c1oc2ccccc2c1NC(=O)c1ccc(S(=O)(=O)N2CCCC2)cc1 | -6.8 |
| S=c1[nH]nc(-c2cc(-c3ccccc3)n[nH]2)n1/N=C/c1ccc(Cl)cc1 | 1.35 |
| O=C(Nc1ccc(Cl)cc1)c1csc(-c2ccccc2)n1 | -10.4 |
| CC(C)OC(=O)/C(C#N)=C/c1cn(C)c2ccccc12 | -3.85 |
| CC(=O)N1CCC2(CC1)C(C#N)=C(N)Oc1n[nH]c(C(F)(F)F)c12 | -15.9 |
| CC(=O)N1CCC2(CC1)C(C#N)=C(N)Oc1n[nH]c(C)c12 | 8.86 |
| COCc1[nH]nc2c1C1(CCSCC1)C(C#N)=C(N)O2 | 11.4 |
| Cc1ccc(SCc2[nH]nc3c2C2(C(=O)Nc4ccc(F)cc42)C(C#N)=C(N)O3)cc1 (stereo not given) | 10.5 |
| CCCC(=O)Nc1ccc(C(=O)NN2C(=O)c3ccccc3C2=O)cc1 | -2.16 |
| O=C(c1ccccn1)N(Cc1ccco1)C1(C(=O)NC2CCCCC2)CCCCC1 | 1.03 |
| CC1CCCCN1CC(=O)Nc1cc(S(=O)(=O)N2CCOCC2)ccc1N1CCCC1 (stereo not given) | 4.92 |
| Cc1ccc(NC(=O)N2CCCCC2)cc1NC(=O)N1CCCCC1 | -2.13 |
| CC1CC(CC(=O)Nc2nc(-c3ccccc3)cs2)C(=O)O1 (stereo not given) | 2.05 |
| CC1(C)CC(CC(=O)NNc2nc(-c3ccccc3)cs2)C(=O)O1 (stereo not given) | 12.7 |
| C/C(CC1CC(COCC(C)C)OC1=O)=N\Nc1nc(-c2ccccc2)cs1 (stereo not given) | 10.7 |
| CC1CC(CC(=O)NNc2nc(-c3ccccc3)cs2)C(=O)O1 (stereo not given) | 12.5 |
| O=C(CN(Cc1ccco1)S(=O)(=O)c1ccccc1)N/N=C/c1ccccc1C(=O)O | 38.3 |
| CCOc1cc(C(=O)OCC(=O)Nc2cc(C)on2)ccc1OCC(C)C | -3.97 |
| Cc1ccccc1NC(=O)Cn1nnc(-c2ccc(N3CCOCC3)cc2)n1 | 2.77 |
| COc1ccccc1N(CC(=O)Nc1cc(C)on1)S(=O)(=O)c1ccc(Cl)cc1 | -0.47 |
| NC(=O)[C@@H]1CCCN1Cc1nc(-c2cccs2)no1 | -3.71 |

| SMILES | inhibition [%] |
| --- | --- |
| CCOC(=O)/C(C#N)=C\c1ccc(CC)s1 | 14.8 |
| CCCCCCN1C=CC(=C/C=C(\C#N)C(=O)OCC)C=C1 | -2.08 |
| C=CCN1C=C/C(=C\C=C(C#N)C#N)c2ccccc21 | -9.06 |
| CCOC(=O)/C(C#N)=C/C=C1\C=Cc2ccccc2N1CC | 1.1 |
| CCOC(=O)/C(C#N)=C/C=C1/C=CC=CN1C | 20 |
| CCOC(=O)/C(C#N)=C/N=c1ccc(C)cn1C | 12.6 |
| CCOC(=O)/C(C#N)=C\N(C)C | 5.6 |
| CCCN1C=CC(=CC=C(C#N)C#N)C=C1 | 40.8 |
| CCOC(=O)c1nnn(-c2nonc2-n2cccc2)c1CCl | 7.36 |
| COC(=O)CN(c1ccccc1OC)S(=O)(=O)c1ccccc1 | -2.64 |
| Cc1ccc(C)c(NC2=C(Cl)C(=O)OC2OC(C)C)c1 (stereo not given) | -15.8 |
| CC(=O)N1CCC(N(C(=O)Nc2ccc(F)cc2)C2CCCC2)CC1 | 11 |
| CC(C)(C)c1ccc(C(=O)c2c[nH]c(C(=O)NCC3CCCO3)c2)cc1 (stereo not given) | -3.09 |
| NC(=O)c1ncc(C(F)(F)F)cc1Oc1cccc(C(F)(F)F)c1 | -2.19 |
| Cc1cc(C)nc(NC(=O)C2c3ccccc3Oc3ccccc32)n1 | 5.07 |
| CCN(CC)CCNc1nc(-c2cccs2)c(CC(=O)O)s1 | 0.71 |
| CCCc1cc(C(=O)Nc2sc(C)c(CC)c2C#N)no1 | 3.41 |
| O=C(O)c1ccc(COc2ccccc2/C=C2\NC(=O)N(Cc3ccccc3)C2=O)cc1 | 20.1 |
| O=C(CN1C(=O)S/C(=C\c2ccccc2)C1=O)NNC(=O)c1ccccc1O | 9.15 |
| O=C(NNC(=O)c1ccccc1O)c1ccco1 | 20.5 |
| O=C(Nc1ccc(O)cc1)c1ccc2c(c1)C(=O)N(Cc1ccco1)C2=O | 13.2 |
| O=C(CSc1nnc(-c2ccccc2)n1Cc1ccccc1)NNC(=O)c1ccccc1O | 10.4 |
| O=C1/C(=C\c2ccco2)SC(=S)N1Cc1ccccc1 | 21.4 |
| O=C(Nc1ccc(O)cc1C(=O)O)c1ccc2c(c1)C(=O)N(Cc1ccco1)C2=O | -9.39 |

| SMILES | inhibition [%] |
| --- | --- |
| COC(=O)C1=C(C)N(Cc2ccccc2)C(=O)/C1=C\c1ccco1 | 23.3 |
| Cc1cccc(C(=O)NCCC(=O)Nc2nc(C)c(Cc3ccc4c(c3)OCO4)s2)c1 | -0.81 |
| CC(C)NC(=S)N1CCN(c2ncccn2)CC1 | -3.12 |
| COc1ccc(C(=O)NC2CCN(C(=S)Nc3ccc(C)cc3)CC2)cc1 | 3.35 |
| O=C(NC(Cc1ccccc1)C(=O)NC1CC1)OCc1ccccc1 (stereo not given) | 9.99 |
| CCCOc1ccc(OCCSc2nnc(N)s2)cc1 | -4.02 |
| Cc1cc(C)c(/C=N/NC(=O)c2nnn(-c3nonc3N)c2COc2ccc(F)cc2)c(C)c1 | 11.6 |
| CC(=O)Nc1nc(COc2ccccc2)cs1 | -12.2 |
| O=[N+]([O-])c1ccc(N2CCN(S(=O)(=O)c3ccccc3)CC2)cc1NCCN1CCOCC1 | -0.09 |
| CCOC(=O)c1cc(NC(=O)c2cccnc2)ccc1N1CCOCC1 | -6.5 |
| Cc1ccnc(SCC(=O)N2CCCc3ccccc32)n1 | -6.82 |
| O=S(=O)(Nc1cccc2c1CCCC2)c1cccc(C(F)(F)F)c1 | -8.32 |
| COc1ccc([N+](=O)[O-])cc1NC(=O)Cc1ccc(Cl)cc1 | 8.59 |
| COc1cc([N+](=O)[O-])ccc1NC(=O)Cc1ccc(C)cc1 | -2.2 |
| Cc1ccc(NC(=O)CSc2nnc(-c3ccco3)c(-c3ccco3)n2)cc1 | 53.2 |
| CC(=O)c1ccc(NC(=O)CSc2nnc(-c3ccco3)c(-c3ccco3)n2)cc1 | 22.5 |
| Cc1cccc(NC(=O)CSc2nnc(-c3ccco3)o2)c1C | 0.69 |
| Cc1ccccc1NC(=O)CSc1nnc(-c2ccco2)c(-c2ccco2)n1 | 42.7 |
| CC1CN(Cc2nnc(-c3ccccc3)o2)CC(C)O1 (stereo not given) | 3.22 |
| Cc1c(NC(=O)CN2C(=O)c3cccc4cccc2c34)c(=O)n(-c2ccccc2)n1C | 29.2 |
| COc1cccc(CNC(=O)C2CCC(CNc3c(N4CCC(C)CC4)c(=O)c3=O)CC2)c1 (stereo not given) | -8.13 |
| O=C(CCc1ccccc1)NNC(=S)Nc1ccc(F)cc1 | 5.08 |
| CC(C)(C)Sc1ccc(/C=N/O)cc1[N+](=O)[O-] | -1.67 |
| CC(C)CSC1=NSC2=NC(=O)/C(=C\c3cccs3)C(=N)N12 | 9.74 |

| SMILES | inhibition [%] |
| --- | --- |
| N=C1/C(=C/c2cccs2)C(=O)N=C2SN=C(SCc3ccccc3)N12 | 14.2 |
| O=C(CN1CCc2ccccc2C1)N1CCN(S(=O)(=O)c2ccccc2)CC1 | 7.42 |
| CCOc1ccc2nc(NC(=O)C(NS(=O)(=O)c3cccc4nsnc34)C(C)C)sc2c1 (stereo not given) | -8.83 |
| CCCSc1nc2c3c(sc2c(=O)[nH]1)CC(C)(CC)OC3 (stereo not given) | -0.94 |
| CC1(C)Cc2sc3c(=O)[nH]c(=S)[nH]c3c2CO1 | 6.75 |
| CCOC(=O)c1c(NC(=O)/C=C/C(=O)O)sc(C)c1-c1ccc(C)c(C)c1 | 8.96 |
| COC(=O)c1c(NC(=O)/C=C/C(=O)O)sc(C)c1-c1ccc(C)cc1 | 14.7 |
| COCCNc1nc2nonc2nc1N1C[C@H]2CC[C@H]1C2 | 8.08 |
| COc1ccc(N2CCN(CCCNC(=O)C3(S(=O)(=O)c4ccc(Cl)cc4)CC3)CC2)cc1 | 16 |
| COc1cc(NC(=O)CN2CCN(Cc3ccc4c(c3)OCO4)CC2)cc(OC)c1 | 19.9 |
| Cc1ccc(NC(=O)C2CCCCC2C(=O)O)cc1C (stereo not given) | 16.6 |
| O=C(NNC(=O)C1CC=CCC1C(=O)O)c1ccc(Cl)cc1 (stereo not given) | 7.35 |
| O=C(O)C1CCCCC1C(=O)Nc1ccc(Cl)cc1 (stereo not given) | 54.6 |
| O=C(Nc1ccc2c(c1)CCC2)C1CCCO1 (stereo not given) | 6.84 |
| Cc1ccc(NC(=O)C2CCCCC2C(=O)O)cc1Cl (stereo not given) | 77.4 |
| Cc1onc(-c2ccccc2Cl)c1C(=O)Nc1ccccc1C(=O)NC(C)C | 9.44 |
| COc1cc(C(=O)NC(C)c2cnn(-c3ccccc3C)c2C)cc(OC)c1OC (stereo not given) | 5.89 |
| COC(=O)c1c(NC(=O)CSc2ncnc3[nH]ncc23)sc2c1CCC2 | 33 |
| CN(C)S(=O)(=O)c1cccc(CSc2cccc[n+]2[O-])c1 | -1.76 |
| Cc1ccc2cc(CCNC(=O)C(=O)c3c[nH]c4ccccc34)c(=O)[nH]c2c1 | -4.94 |
| COC(=O)c1cc(Cl)c(NC(=O)c2cc3ccccc3o2)cc1OC | -2.34 |
| O=C(c1ccc(Br)cc1)c1cc(-c2ccccn2)c(N2CCOCC2)s1 | 5.58 |
| Cc1csc2c(SCC(=O)NNS(=O)(=O)c3cccc(C(F)(F)F)c3)ncnc12 | -12.4 |
